Measurements from PubChem BioAssay AID651800 (The Scripps Research Institute Molecular Screening Center, 2012).
Screen size: about 360,000 compounds; about 1,300 (0.36%) were called active. Cut-off read from the data, not from the text of the source: active = inhibition above about 19%; inactive = the rest. Many of the other results were omitted from the sample, so actives are more common in it than they were.

These compounds were tested on T-cell receptor (TCR) (assay: small molecules blocking TCR binding to CD3 – biochemical, fluorescence, TAMRA-labeled TCR probe, primary screen (AID 651800;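 note: recombinant mutant TCR 2C K166C tagged with TAMRA read by polarization; 0% = receptor in buffer alone and 100% = receptor with positive control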)). Conditions: at 9.4 µM, hits give high values.
With `CC(NC(=O)c1ccccc1F)c1cccc2ccccc12` (stereo not given) the inhibition was -0.21% (inactive).
In the case of `CCc1ccc(C2=CC(=O)CC(C)(C)C2=O)cc1`, the inhibition was -0.75% (inactive).
`COc1cc(OC)cc(-c2c(-c3cccs3)c3cc(-c4ccc(OC)nc4)ccc3n2C)c1` was tested, and the inhibition was -3.68% (inactive).
For `C[C@@H](NC(=O)OC(C)(C)C)c1nnc(S(=O)(=O)Cc2ccccc2)o1`, the inhibition was 6.57% (inactive).
For `CCOc1ccc(N/C(N)=N/c2nc(C)c(C)c(=O)[nH]2)cc1`, the inhibition was 4.59% (inactive).
`O=C(NNC(=O)c1ccccc1O)c1ccccc1O` was tested, and the inhibition was 40% (active).
With `N#Cc1cccc(C(=O)NCC2CCN(C(=O)C(=O)c3cc4ccccc4o3)CC2)c1` the inhibition was 0.99% (inactive).
In the case of `COC(=O)[C@]12C[C@H](CC(=O)NCc3cccc(C(F)(F)F)c3)C(=O)N(Cc3ccc4c(c3)OCO4)C1=C[C@H](COCc1ccccc1)O[C@@H]2C`, the inhibition was 0.9% (inactive).
With `COc1cc(OC)cc(C(=O)NCCSCc2ccco2)c1` the inhibition was 2.08% (inactive).
`O=S1(=O)c2ccc(Br)cc2-n2nncc2CN1Cc1cccc(Cl)c1` was tested, and the inhibition was 3.21% (inactive).
In the case of `CN(C)CCNC(=O)C(C(=O)c1ccccc1)n1ccccc1=O` (stereo not given), the inhibition was 27.9% (active).
With `O=C(N/N=C/c1ccco1)c1ccc(C(=O)N/N=C/c2ccco2)o1` the inhibition was 21.8% (active).
`COc1ccccc1C(=O)Nn1cnnc1` was tested, and the inhibition was -2.57% (inactive).
With `O=c1[nH]n(-c2ccc([N+](=O)[O-])cc2)c(=O)c2ccccc12` the inhibition was 57% (active).
With `O=C(/C=C/c1cn(-c2ccccc2)nc1-c1ccc2c(c1)OCCO2)NCCCN1CCOCC1` the inhibition was -3.23% (inactive).
In the case of `COCc1cc(N2CCN(C(=O)OC(C)(C)C)C[C@@H]2C)ccc1N1CCN(Cc2ccccc2)[C@H](C)C1`, the inhibition was -5.69% (inactive).
`COc1ccccc1CCn1cnc(-c2ccccc2)c1C(C)C` was tested, and the inhibition was 0.67% (inactive).
For `Cc1ccc(S(=O)(=O)NCCC(=O)NNC(=O)C2COc3ccccc3O2)cc1` (stereo not given), the inhibition was -2.9% (inactive).
`CCOc1c(OC)cccc1C(=O)NCC1(c2ccccc2)CCCC1` was tested, and the inhibition was -3.45% (inactive).
For `COc1ccc(CCNC(=O)Nc2ccc3c(c2)c(=O)n(C)n3C)cc1OC`, the inhibition was -9.13% (inactive).
For `C[C@H]1[C@H](c2ccccc2)Oc2cc(Br)ccc2S(=O)(=O)N1Cc1cccc(F)c1`, the inhibition was 2.14% (inactive).
`COc1ccccc1-c1ccc([C@@H]2C[C@H]3[C@H](CON3C)CN2S(=O)(=O)c2cc(Cl)cc(Cl)c2)cc1` was tested, and the inhibition was -0.88% (inactive).
For `CC(c1ccccc1)n1c(NCCCn2ccnc2)nc2c1c(=O)[nH]c(=O)n2C` (stereo not given), the inhibition was 5.62% (inactive).
In the case of `O=C(NCc1ccccc1)[C@H]1CCCN1C(=O)[C@H]1CCCN1C(=O)N1CCOCC1`, the inhibition was 4.79% (inactive).
For `CCOc1ccc(-n2c(O)c(/C=N/Nc3nnc(C)c(=O)[nH]3)c3ccccc3c2=O)cc1`, the inhibition was 43.9% (active).
With `Nc1nc2c(ncn2[C@@H]2O[C@H](C(=O)N[C@@H](Cc3ccccc3)C(=O)NCc3ccccc3)[C@@H](O)[C@H]2O)c(=O)[nH]1` the inhibition was -1.96% (inactive).
For `O=C(Cn1cnc2ccccc21)N/N=C/c1ccco1`, the inhibition was 3.99% (inactive).
`O=C(Nc1c(Cl)c(C2CC2)nn1-c1ccccc1)C(Cl)(Cl)Cl` was tested, and the inhibition was 4.25% (inactive).
With `O=C1CCCCC1C(=O)c1ccccc1` (stereo not given) the inhibition was -0.19% (inactive).
`COc1ccc(-c2ccccc2C2Cc3nnccc3CN2C(=O)Nc2ccccc2)cc1` (stereo not given) was tested, and the inhibition was -1.6% (inactive).
In the case of `O=C(NCC1CCCO1)C(C(=O)c1ccccc1)n1cc(Cl)ccc1=O` (stereo not given), the inhibition was 4.24% (inactive).
For `Nc1ncnc2c1ncn2[C@@H]1O[C@H](C(=O)N[C@@H](CCc2ccccc2)C(=O)NCC(=O)N2CCOCC2)[C@@H](O)[C@H]1O`, the inhibition was 10.8% (inactive).
With `O=C(NS(=O)(=O)c1cccs1)[C@H]1O[C@@H](n2ccc(=O)[nH]c2=O)[C@H](O)[C@@H]1O` the inhibition was -0.49% (inactive).
`COc1ccc(/C(=N\O)c2nccc3cc(OC)c(OC)cc23)cc1OC` was tested, and the inhibition was 37.5% (active).
For `COC(=O)c1cc2c(c3c4ccccc4n(S(=O)(=O)c4cccc(C)c4)c13)C(=O)N(Cc1ccccc1)C2`, the inhibition was -0.99% (inactive).
For `Cc1cc2nc3c(=O)[nH]c(=O)nc-3n(C[C@H](O)[C@H](O)[C@H](O)CO)c2cc1C`, the inhibition was 19.9% (active).
With `Clc1cccc2c1C1CC2CCN1Cc1ccccc1` (stereo not given) the inhibition was -2.68% (inactive).
With `O=C(O)c1ccc(-n2nc(-c3ccccc3)c3ccccc3c2=O)cc1` the inhibition was -0.55% (inactive).
In the case of `O=S(=O)(c1cccs1)N1CCCc2nc(-c3ccc(Br)cc3)ccc21`, the inhibition was 3.53% (inactive).
For `Cc1nc(NC(=O)C(C)(C)C)sc1[N+](=O)[O-]`, the inhibition was -8.33% (inactive).
With `COc1ccccc1C(=O)NNC(=O)CCN1C(=O)/C(=C\c2ccccc2)SC1=S` the inhibition was 23.9% (active).
For `COc1cccc(CNC(=O)[C@H]2CCCN2C(=O)[C@H]2CCCN2C(=O)c2cc(F)cc(F)c2)c1`, the inhibition was -6.91% (inactive).
With `CC(=O)C1=C(C)N(Cc2ccc(Cl)cc2)C(=S)NC1c1ccc(F)cc1` (stereo not given) the inhibition was 3.88% (inactive).
With `COC(=O)c1cc(Oc2ccc(S(=O)(=O)N3CCOCC3)cc2[N+](=O)[O-])cc(C(=O)OC)c1` the inhibition was 7.58% (inactive).
In the case of `C[C@@H]1CN([C@H](C)CO)C(=O)CCCn2cc(nn2)CO[C@H]1CN(C)C(=O)Nc1ccc(N2CCCCC2)cc1`, the inhibition was -4.6% (inactive).
For `O=S1(=O)c2c(cccc2N2CCCC2)O[C@H](COCc2ccccc2)CN1C1CC1`, the inhibition was 19.3% (active).
For `O=C(NCc1ccccc1)[C@H]1CCCN1C(=O)[C@@H]1CCCN1C(=O)c1ccc(Cl)cc1Cl`, the inhibition was 5.28% (inactive).
`COc1ccccc1N(CC(=O)N/N=C(\C)c1ccccc1O)S(=O)(=O)c1ccc(C)cc1` was tested, and the inhibition was 26.6% (active).
`COC(=O)[C@]12C[C@H](CC(=O)NCCC(C)C)C(=O)N(CCc3ccc(OC)c(OC)c3)C1=C[C@H](C(C)(C)C)O[C@@H]2C` was tested, and the inhibition was -1.41% (inactive).
With `COc1ccccc1C(=O)c1ccccc1C(=O)c1ccccc1` the inhibition was -2.38% (inactive).
